In the library only some 1.5% were active in any assay of this set; here they are far more common.
CendR NRP1 mod: NRP-1/CendR interaction modulation; O14786; inhibition, % at 25 µM; actives 0.85% (n = 360,000); AID 602438; FAM-RPARPAR peptide binding to NRP-1, fluorescence polarization;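 active means inhibition or corrected inhibition above about 18%, plus a signal ratio from 0.5 to 1.5, limit read from the data, passing the limit was not always enough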
miR122 inh: miR-122 inhibition in Huh7 cells | actives 0.3% (n = 340,000) | activation (reporter increase), % at 12.5 µM | AID 602342 | Huh7 miR-122 Renilla luciferase sensor, 48 h; neutral wells = 0, positive control = 100;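 active means mean replicate activation score at least 90 and every replicate individually at or above 90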;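 further: higher luciferase means less miR-122 activity so hits act as miR-122 inhibitors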
N-glyco inh: blocks N-linked glycosylation in D54 reporter cells. reporter increase, % at 12.5 µM. D54 ERlucT glycosylation luciferase reporter, 24 h; percent of 100 nM tunicamycin response. AID 588692. actives 0.23% (n = 360,000);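 active means mean luciferase reporter signal, scaled so untreated is 0 and the glycosylation-blocking control 100, at or above a set limit in every replicate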;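 further: luciferase carries N-glycosylation sites so blocking glycosylation raises the light; 0% = median of neutral control wells and 100% = median of 100 nM tunicamycin wells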
RAD52 anneal inh: blocks human RAD52 DNA annealing; AID 651710; inhibition, % at 18.7 µM; P43351; actives 0.46% (n = 360,000); recombinant RAD52 DNA annealing, FRET fluorescence;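 active means every replicate showing at least 50% inhibition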
Target sequence (P43351 whole entry, looked up): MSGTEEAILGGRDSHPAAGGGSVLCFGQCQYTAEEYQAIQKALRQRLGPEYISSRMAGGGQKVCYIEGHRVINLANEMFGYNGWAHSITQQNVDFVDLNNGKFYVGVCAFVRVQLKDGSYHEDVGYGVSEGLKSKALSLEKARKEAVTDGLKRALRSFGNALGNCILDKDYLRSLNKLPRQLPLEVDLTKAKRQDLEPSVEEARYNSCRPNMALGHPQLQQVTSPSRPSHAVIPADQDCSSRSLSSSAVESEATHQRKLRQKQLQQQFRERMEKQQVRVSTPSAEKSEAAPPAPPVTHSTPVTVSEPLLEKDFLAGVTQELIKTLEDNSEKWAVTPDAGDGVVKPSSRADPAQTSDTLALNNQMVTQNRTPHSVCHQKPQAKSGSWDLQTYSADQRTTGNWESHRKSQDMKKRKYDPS
RAD54 inh: blocks human RAD54 Holliday junction branch migration | inhibition, % at 10.4 µM | actives 0.14% (n = 360,000) | FAM/BHQ fluorescence | Q92698;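 active means mean normalized replicate activity at least 40 and at least half of replicates scoring 40 or more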;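 further: 0% = median of neutral control wells and 100% = median of positive control wells; inhibitors cause a drop in the FAM fluorescence signal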
FID counter: counter-screen for HCV NS3 helicase inhibitors: DNA intercalator displacement; DNA fluorescent intercalator displacement, fluorescence; inhibition, % at 7.9 µM; actives 0.17% (n = 290,000); AID 1845; in the data active means inhibition above about 37%;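 further: 0% = vehicle and 100% = reference compound; higher means more ethidium bromide displaced from hairpin DNA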
Starred values were filed as active, the others as inactive; . = no result given; [ ] = remark or other dose.

SMILES	CendR NRP1 mod	miR122 inh	N-glyco inh	RAD52 anneal inh	RAD54 inh	FID counter
C[C@H](NC(=O)C[C@H]1C=C[C@H](NC(=O)C2CCOCC2)[C@H](CO)O1)c1ccccc1	.	.	.	9	1	.
CCN(CCCNC(=O)CNC(=O)c1nn(-c2ccc(OC)cc2OC)c(=O)c2ccccc12)c1cccc(C)c1	25*	-6	1	-5	6	-28
C[C@@H]1CN([C@H](C)CO)C(=O)CCCn2cc(nn2)CO[C@H]1CN(C)Cc1ccc(Cl)c(Cl)c1	.	-7[16.7 µM]	.	-14	-12	.
Cc1cc(NC(=O)CN(C)CC(=O)Nc2ccc(Cl)c(C(F)(F)F)c2)no1	-6	.	2	-6	-5	.
CCN1CCC[C@H]1CNC(=O)c1cc(S(N)(=O)=O)ccc1OC	.	.	.	.	.	-3
O=C(/C=C/c1ccccc1)c1ccccn1	37*	-2	13	.	-8	-6
Cc1cnc(NC(=O)c2cc(S(=O)(=O)N(C)C)ccc2N2CCCC2)s1	-5	-9	98*	-10	-2	.
Cc1cc(NCCCN2CCOCC2)n2c(nc3ccccc32)c1C#N	-13	-3	3	.	53*	13
COCC(=O)Nc1ccc2c(c1)C(=O)N(C)[C@H]1CC[C@H](CC(=O)NCc3cccc(F)c3)O[C@@H]1CO2	.	.	.	-15	.	.
Cc1ccc(NC(=O)c2ccc3c(c2)S(=O)(=O)c2ccccc2C3=O)cc1S(=O)(=O)N1CCOCC1	29*	-5	-1	-7	0	2
CCCNC(=O)[C@H]1[C@H](CO)[C@H]2Cn3c(ccc(-c4ccccc4F)c3=O)[C@H]2N1CCC	.	1[16.7 µM]	.	-6	0	.
CCOc1ccc(OCC)c(S(=O)(=O)N2CCCCC2)c1	10	18	-1	.	-18	-18
O=C(CN(C1CC1)S(=O)(=O)c1ccc(S(=O)(=O)NC2CCCCC2)cc1)Nc1ccccc1	-5	53	-2	.	4	-23
COc1ccc(/C=C/C(=O)N(C)Cc2cccs2)cc1S(=O)(=O)N1CCOCC1	35*	34	-1	-10	0	-21
CC(C)N=C(N)N=C(N)Nc1ccc(Cl)cc1	3	-15	0	-10	7	.
Cc1sc2ncn(CC(=O)N(CC(=O)NC3CCCC3)Cc3cccs3)c(=O)c2c1C	-2	123*	0	-16	4	-11
COc1cc(CC(=O)OCC(=O)N2C(C)CCCC2C)cc(OC)c1OC (configuration not stated)	26*	-4	1	-14	-7	-19
COC(=O)Oc1ccc(/C=N/NC(=O)CN(c2ccccc2Br)S(C)(=O)=O)cc1OC	23*	0	0	-5	-7	.
CC(C)NC(=O)Nc1ccc2c(c1)C(=O)N([C@H](C)CO)C[C@H](C)[C@@H](CN(C)S(=O)(=O)c1cccs1)O2	25*	2[16.7 µM]	1	-40	-8	.
CCOC(=O)N1CCN(C(=O)C(CC(C)C)NS(=O)(=O)c2ccc(C)cc2)CC1 (configuration not stated)	22*	-9	1	-1	0	.
CCN1CCN(CCNC(=O)c2ccc(/C=C3\Sc4ccccc4N(Cc4ccccc4F)C3=O)cc2)CC1	10	.	-5	85*	.	15
Nc1ccc(Oc2ccc3nc(-c4ccccc4)c(-c4ccccc4)nc3c2)cc1	.	-1	-2	.	0	0
CN1C=C/C(=C\c2cc[n+](C)c3ccccc23)c2ccccc21	19	0	-7	79*	82*	18
CCOC(=O)c1c(NC(C)=O)sc2c1CCN(Cc1ccccc1)C2	-8	-1	-2	-2	4	-12
Nc1nnc(SCc2ccc(Cl)cc2)s1	26*	-6	-1	.	.	-5
SMILES	CendR NRP1 mod	miR122 inh	N-glyco inh	RAD52 anneal inh	RAD54 inh	FID counter
O=C(NC1CCCC1)N1CC2(C1)[C@H](c1ccccc1)[C@H](CO)N2CC1CCCC1	.	.	.	1	.	.
Cc1ccc(-c2cc(NC(=O)c3ccccc3[N+](=O)[O-])n[nH]2)cc1	0	13	6	-11	0	9
O=C(C[C@@H]1CC[C@@H]2[C@H](COC[C@@H](O)CN2C(=O)C2CCCC2)O1)NCc1ccncc1	.	1[16.7 µM]	.	-14	2	.
COc1cc(/C=C2/C(=O)N(C)C(=S)N2C)ccc1OCc1cccc(F)c1	-19	-1	34*	-204	-2	0
COc1cc(/C=N/NC(=O)Cn2cnc3ccccc3c2=O)ccc1O	11	.	1	-5	.	-3
CCOC(=O)c1ccc(N2C(=O)CC(Sc3nnc(C)s3)C2=O)cc1 (configuration not stated)	35*	0	0	.	-1	-17
CC=Cc1ccc2n(c1=O)C[C@H]1[C@H](CO)[C@@H](C(=O)NCc3ccc4c(c3)OCO4)[C@@H]2N1C(=O)COC (mixture of isomers)	.	.	.	13	4	.
CC[C@@H](CCC=C(C)C)C(=O)N(Cc1ccccc1)c1ccccc1	-3	1	-3	-8	0	.
C[C@H]1CN([C@@H](C)CO)C(=O)Cc2cc(N(C)C)ccc2O[C@@H]1CN(C)CC1CC1	.	4[16.7 µM]	.	8	-2	.
c1ccc(Sc2cnc3ccccc3n2)cc1	-1	-4	-1	.	.	-2
COc1ccc2c(c1)O[C@@]1(CCCC[C@@H]1C)CC2=O	-5	-3	-2	-11	-8	.
CNC[C@H]1Oc2ccc(NC(=O)Cc3ccccc3)cc2C(=O)N([C@H](C)CO)C[C@@H]1C	.	0[16.7 µM]	.	10	-10	.
COc1ccc(S(=O)(=O)NCc2ccco2)c2ccccc12	-3	96*	-1	-13	1	-12
CCOc1ccc(NS(=O)(=O)c2cc(NC(=O)C3CC3)ccc2C)cc1Br	-7	140*	-2	-10	0	.
Cc1nc2ncccn2c1-c1csc(Nc2ccccc2)n1	-24	.	9	-1	.	-14
COc1nc(-c2ccccc2)c2cc(C)ccc2n1	2	-3	1	-1	8	-10
COc1ccc2c3c([nH]c2c1)[C@@H](CO)NCC31CCN(C(=O)C2CCCC2)CC1	.	.	.	-71	.	.
CN(C)CCNC(=O)c1cc2ccccc2oc1=O	1	0	0	.	0	3
COc1cc(C(=O)Nc2ccccc2N2CCOCC2)ccc1OCc1c(C)noc1C	27*	-5	5	-2	-1	-37

Screening data: PubChem BioAssay, several laboratories
